Measured values reported in a collection of fitness landscapes (doi:10.1016/j.celrep.2020.107928).
The full ranking holds about 81,000 sequences; the median of “one-hybrid fitness for binding NBS DNA” is about -0.1, and the highest 2% start at about 0.36. Shown is part of a subset that was picked to be rich in the highest values.

B1: Caulobacter ParB omega fusion; a variant is named by its letters at X, in order, B8GW30 (parent)
chain: MESVVVGEPGMSEGRRGLGRGLSALLGEVDAAPAQAPGEQLGGSREAPIEILQRNPDQPRRTFREEDLEDLSNSIREKGVLQPILVRPSPDTAGEYQIVAGERAWRAAQRAGLKTVPIMVRELDDLAVLEIGIIENVQRADLNVLEEALSYKVLMEKFERTQENIAQTIGKSXSHVANXMRLLXLPDEVQSYLVSGELTAXHARAIAAAADPVALAKQIIEGGLSVRETEALARKAPNLSAGKSKGGRPPRVKDTDTQALESDLSSVLGLDVSIDHRGSTGTLTITYATLEQLDDLCNRLTRGI

Variants of: B1
Assay: one-hybrid fitness for binding NBS DNA (the Noc-binding site; scaled: cognate 1, non-cognate 0); higher = stronger binding
Details: with NBS DNA site
In short: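 The reporter was HIS3, with the binding site 19 bp from the promoter, in E. coli USO used for bacterial one-hybrid selection of Caulobacter ParB libraries with four specificity codons randomised. Growth was on M9 lacking histidine, with 0.1 mM IPTG and 5 mM 3-AT, for 48 hours at 37°C. Illumina sequencing covered plasmids before and after selection; three replicate libraries were pooled and variants with under 10 reads dropped. A fitness score is the log change in variant-to-wild-type read ratio, rescaled to the cognate and non-cognate references.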

Variant	one-hybrid fitness for binding NBS DNA
LCRH	≤ 0.2
YRHS	≤ 0.2
RYGS	0.426
RYHQ	≤ 0.2
RYGD	≤ 0.2
RYHT	0.45
RYGT	0.373
RYGF	≤ 0.2
RYHG	≤ 0.2
RYQT	0.381
RYGC	≤ 0.2
RYQY	≤ 0.2
RYQF	≤ 0.2
RYGN	≤ 0.2
TIRS	≤ 0.2
SHCW	≤ 0.2
PSRV	≤ 0.2
QMAC	≤ 0.2
DGSR	≤ 0.2
HLCR	≤ 0.2
TSRL	≤ 0.2
VDPI	≤ 0.2
VKWG	≤ 0.2
NFAR	≤ 0.2

Variant	one-hybrid fitness for binding NBS DNA
TAGV	≤ 0.2
RRAR	0.757
RRAM	0.306
RRFR	0.728
RRAG	0.357
NERC	≤ 0.2
VQTI	≤ 0.2
RMTM	≤ 0.2
VKPG	≤ 0.2
MIPC	≤ 0.2
QPAR	≤ 0.2
QIAH	≤ 0.2
QSAR	0.526
QEAR	≤ 0.2
QSAD	≤ 0.2
QIFR	0.301
QSAH	≤ 0.2
QIAR	0.397
QCAR	0.643
PIRY	≤ 0.2
TWMC	≤ 0.2
IDTL	≤ 0.2
TIIR	≤ 0.2
NVDM	≤ 0.2

Variant	one-hybrid fitness for binding NBS DNA
SALS	≤ 0.2
QLVN	≤ 0.2
QSKN	0.359
QLKQ	0.331
QLKN	0.365
QPKN	≤ 0.2
QLVS	≤ 0.2
QCKN	0.445
QLKP	≤ 0.2
QLVH	≤ 0.2
QLKD	≤ 0.2
QLKS	0.573
QLKH	0.487
HLWL	≤ 0.2
WMPR	≤ 0.2
DMKY	≤ 0.2
PLDP	≤ 0.2
TIRA	≤ 0.2
EGSN	≤ 0.2
LRCP	≤ 0.2
GCSF	≤ 0.2
HDFR	≤ 0.2
DATM	≤ 0.2
TSVL	≤ 0.2

Variant	one-hybrid fitness for binding NBS DNA
CRHF	≤ 0.2
RDQT	≤ 0.2
RHLT	0.33
RAQP	≤ 0.2
RHYT	0.287
RAQT	0.395
RSQT	0.418
RAQC	≤ 0.2
RFQT	0.242
RHPT	≤ 0.2
RHRT	0.583
RHQT	0.39
RHIT	0.243
CHYG	≤ 0.2
ASMD	≤ 0.2
FIRR	≤ 0.2
MIQP	≤ 0.2
RPQT	≤ 0.2
RCQT	0.513
RIQT	0.329
QRKA	0.692
QRVA	0.511
NRKA	≤ 0.2
DRKA	≤ 0.2

Variant	one-hybrid fitness for binding NBS DNA
QCVA	0.298
QPVA	≤ 0.2
TSKG	≤ 0.2
PRAV	≤ 0.2
TDDT	≤ 0.2
IQLF	≤ 0.2
LTEG	≤ 0.2
QNYR	0.203
QNKN	≤ 0.2
QNRR	0.439
QNKR	0.504
QNVR	≤ 0.2
QNDR	≤ 0.2
MEGC	≤ 0.2
QIHA	0.201
QCHA	0.422
QSHA	0.275
QRHA	0.629
QKHA	0.28
QPHA	≤ 0.2
ADPD	≤ 0.2
TEMV	≤ 0.2
FTMS	≤ 0.2
MEGT	≤ 0.2

Variant	one-hybrid fitness for binding NBS DNA
APSI	≤ 0.2
RVGM	≤ 0.2
RVGH	≤ 0.2
RVGR	0.491
RVGD	≤ 0.2
RVGT	0.491
RVGP	≤ 0.2
RVGF	≤ 0.2
RVGS	0.463
RVGN	≤ 0.2
AKNC	≤ 0.2
RDQV	≤ 0.2
QMHW	≤ 0.2
MIEP	≤ 0.2
EVLS	≤ 0.2
MMLC	≤ 0.2
CVFT	≤ 0.2
HSNA	≤ 0.2
QYYS	0.312
QYYH	≤ 0.2
QYRH	0.541
QYDH	≤ 0.2
QYRS	0.644
QYRD	≤ 0.2

Variant	one-hybrid fitness for binding NBS DNA
QYRP	0.216
QYIS	0.202
QYRN	0.38
GEPE	≤ 0.2
HWPK	≤ 0.2
GQSC	≤ 0.2
RFKM	≤ 0.2
AIRM	≤ 0.2
RHKS	0.57
RPKS	≤ 0.2
RCKD	≤ 0.2
RCKS	0.612
RFKN	≤ 0.2
RHKP	≤ 0.2
RLKD	≤ 0.2
RLKN	≤ 0.2
RLKS	0.554
RFKS	0.444
RHKN	0.205
RFKH	≤ 0.2
TSAW	≤ 0.2
RVSW	≤ 0.2
DRFC	≤ 0.2
SYSC	≤ 0.2

Variant	one-hybrid fitness for binding NBS DNA
PYQW	≤ 0.2
SPAY	≤ 0.2
KNRG	≤ 0.2
RAKS	0.571
RSVS	0.285
RIKS	0.499
RAVS	0.239
RIKP	≤ 0.2
RSKS	0.567
RSKD	≤ 0.2
RIVS	≤ 0.2
RAKH	0.36
HGYR	≤ 0.2
STVP	≤ 0.2
PRHI	≤ 0.2
VTRH	≤ 0.2
QTNL	0.214
RSAT	0.414
RMFT	0.261
RMAT	0.426
RLAT	0.423
RDAT	≤ 0.2
RSAN	≤ 0.2
RIAD	≤ 0.2

Variant	one-hybrid fitness for binding NBS DNA
RIAT	0.376
RMAP	≤ 0.2
RLAD	≤ 0.2
RIFT	≤ 0.2
RLFT	0.238
LYNV	≤ 0.2
GATD	≤ 0.2
PPMS	≤ 0.2
HKTC	≤ 0.2
MLVG	≤ 0.2
YTRD	≤ 0.2
RCAV	≤ 0.2
RHAH	≤ 0.2
RHFT	0.245
RFAT	≤ 0.2
RAFT	0.242
RPAT	≤ 0.2
RHAT	0.432
RAAT	0.364
RAAP	≤ 0.2
RCAT	0.515
TFCI	≤ 0.2
NDTY	≤ 0.2
AWHV	≤ 0.2

Variant	one-hybrid fitness for binding NBS DNA
HGAR	≤ 0.2
EIKR	≤ 0.2
WKER	≤ 0.2
RSQR	0.44
RSQP	≤ 0.2
RCQR	0.512
RDQR	≤ 0.2
RPQR	≤ 0.2
RFQR	0.282
FPQS	≤ 0.2
RQSN	≤ 0.2
RQDS	≤ 0.2
RQSP	≤ 0.2
RQSS	0.446
RQHT	0.417
RQNH	0.34
RQKT	0.63
RQVT	0.216
RQHK	≤ 0.2
RQHF	≤ 0.2
RQNS	0.48
RQKQ	0.244
SYHE	≤ 0.2
SRKD	≤ 0.2

Variant	one-hybrid fitness for binding NBS DNA
HWGA	≤ 0.2
RMER	0.227
EGHG	≤ 0.2
DQTE	≤ 0.2
MCRV	≤ 0.2
RQCH	≤ 0.2
RQNP	≤ 0.2
RQDT	0.268
RQAT	0.385
RQST	0.474
RQCP	≤ 0.2
RQFT	0.204
RQSG	≤ 0.2
RQAD	≤ 0.2
RQCT	0.382
RQNT	0.53
RQGT	0.351
SAEQ	≤ 0.2
SIIG	≤ 0.2
HRTH	≤ 0.2
VQPC	≤ 0.2
RQPT	≤ 0.2
RQAS	0.38
RQFS	0.206

Variant	one-hybrid fitness for binding NBS DNA
RQYT	0.353
RQRT	0.615
RQAH	≤ 0.2
PKKW	≤ 0.2
TRLN	≤ 0.2
IGRT	≤ 0.2
QQDV	≤ 0.2
QQFV	≤ 0.2
QQRV	0.493
QQVV	≤ 0.2
QQKV	0.533
QQYV	≤ 0.2
VRMV	≤ 0.2
RPAA	≤ 0.2
RRAA	0.664
RSFA	≤ 0.2
RCFA	≤ 0.2
RRFA	0.569
RCAA	0.234
FQVR	≤ 0.2
TYLE	≤ 0.2
YVWI	≤ 0.2
RPGA	≤ 0.2
RSTA	≤ 0.2

Variant	one-hybrid fitness for binding NBS DNA
RCGA	0.259
RSSA	≤ 0.2
RCSA	0.232
RCYA	0.24
RCTA	0.238
RRGA	0.664
RRYA	0.684
RSYA	≤ 0.2
RRTA	0.619
RRSA	0.605
AHHE	≤ 0.2
WMIS	≤ 0.2
DNAG	≤ 0.2
VKPI	≤ 0.2
VNAV	≤ 0.2
CCMW	≤ 0.2
QMGI	≤ 0.2
TSPL	≤ 0.2
